# Compound activity: PubChem BioAssay, National Center for Advancing Translational Sciences (NCATS)
# A selection: hits, their analogues and other compounds. The true share with any hit is near 8%.
# HCV inh = blocks hepatitis C virus; Huh7.5.1 HCVcc-Cre infection, luciferase reporter, 44 h; Potency, µM (titrated, usually from 41.8 µM), without a hit: at the top dose activity change, negative = inhibition, actives largely listed as inhibitors; actives 3.4% (n = 340,000); AID 651820; active = well fitted inhibition curve with a large enough effect; inconclusive = small, poorly fitted or top-dose-only effect, or another doubt; inactive = no such curve, though single readings can be large or run the other way; also: potency is read from the fitted curve at half-maximal effect; % is scaled to controls: 0 for no effect and ±100 for the full control effect
#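 After 44 h co-culture of compound, cells and HCVcc-Cre (~0.5 moi), substrate is added for 15 min at room temperature and luciferase measured over 15 sec. Cells were seeded at 1,000/well and pre-cultured 4 h.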
# HCMV antiviral = human cytomegalovirus inhibition | HFF cells, HCMV-luciferase reporter, 72 h; active compounds read low | activity change, negative = inhibition, % at 57.5 µM | actives 4.5% (n = 410,000); in the data active = activity change below about -60%; inconclusive = no clear call, values can overlap the other calls; inactive = above about -39%; also: % is scaled to controls: 0 for no effect and ±100 for the full control effect
#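 Compounds were evaluated in HFFs infected with an HCMV luciferase reporter virus (MOI 1 PFU/cell). Luciferase in lysates collected 72 h post infection served as the replication measure.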
# FMDV antiviral = blocks foot and mouth disease virus; AID 1159524; Potency, µM (highest dose often 57.9 µM), without a hit: at the highest dose activity change, negative = inhibition, most hits filed as inhibitors; actives 1.2% (n = 410,000); FMDV antiviral cell-based qHTS; calls by dose curve; tested in HEK293T cells; also: read-out not given here; potency is read from the fitted curve at half-maximal effect; % is scaled to controls: 0 for no effect and ±100 for the full control effect; nearly all actives have a fitted effect of over 45% in size
# LASV entry inh = inhibitors of Lassa virus binding or cell entry | Lassa virus pseudotype entry inhibition, cell reporter | actives 1.2% (n = 300,000) | Potency, µM (series often up to 37.9 µM), for inactives: at the top dose activity change, negative = inhibition, most hits filed as inhibitors; calls by dose curve; tested in HEK293 cells; also: potency is read from the fitted curve at half-maximal effect; % is scaled to controls: 0 for no effect and ±100 for the full control effect; nearly all actives have a fitted effect of over 50% in size
# Marburg entry inh = inhibitors of Marburg virus binding or cell entry; actives 1.8% (n = 300,000); AID 540276; Marburg virus pseudotyped entry inhibition, cell reporter; Potency, µM (highest dose often 37.8 µM), for the others: at the top dose activity change, negative = inhibition, usual class: inhibitors; calls by dose curve; tested in HEK293 cells; also: potency is read from the fitted curve at half-maximal effect; % is scaled to controls: 0 for no effect and ±100 for the full control effect
# SARS PLpro yeast = blocks SARS-CoV papain-like protease in a yeast assay; S. cerevisiae expressing SARS-CoV PLpro, growth rescue; AID 485353; actives 0.19% (n = 330,000); Potency, µM (top dose mostly 32.9 µM), inactives show at the highest dose activity, positive = growth rescue, most hits filed as activators; calls by dose curve; also: potency is read from the fitted curve at half-maximal effect; 0% is about no effect; nearly all actives have a fitted effect of over 55% in size
# An asterisk follows results filed as active; ? = inconclusive; . = no result shown; [ ] = remark or other dose.
SMILES,HCV inh,HCMV antiviral,FMDV antiviral,LASV entry inh,Marburg entry inh,SARS PLpro yeast
Cc1c(C(=O)NCc2ccccc2C(F)(F)F)sc(=O)n1Cc1ccc2ccccc2c1,.,-71*,-5%,.,.,.
Cc1cc(C(=O)Nc2nc(-c3ccccn3)cs2)ccc1[N+](=O)[O-],11µM*,-72*,3%,?,?,-20%
COc1ccc2nc(C)cc(Nc3ccc(Cl)c(Cl)c3)c2c1,.,-106*,?,?,.,.
Cc1c(C(=O)NCc2ccccc2Cl)sc2nc[nH]c(=O)c12,.,-16,9%,5%[46.1 µM],.,.
CCOC(=O)Cc1c(C)nc2c(-c3cccc(Br)c3)c[nH]n2c1=O,?,-93*,-18%,16µM*,?,5%
C[C@@H](CN1CCN(C)CC1)OC(=O)c1ccc(Cl)cc1Cl,.,.,.,.,12%,.
COCCn1c(SCC(=O)/C=C2\N(C)c3ccccc3C2(C)C)nnc1-c1ccncc1,?,-75*,?,?,-38%,3%
CCCCC(=O)Nc1ccc(C2C(=O)c3ccccc3C2=O)cc1,10µM*,55,?,?,-6%,.
CCOC(=O)c1ccc2[nH]c3c(c2c1)CCCC3O (stereo not given),10µM*,-6,41%,-23%,23%[46.1 µM],0%
CCOC(=O)C1CCN(CC(=O)Nc2c(C(=O)OC)[nH]c3ccc(Cl)cc23)CC1,10µM*,60,?,?,10µM*,0%
O=C(O)Cc1csc(-c2ccc(Cl)cc2)n1,.,2,.,.,.,.
CCN(C(=O)CSc1nc(-c2ccccc2)no1)c1cccc(C)c1,.,-107*,?,0%[46.1 µM],-26%[46.1 µM],.
O=C([C@H]1[C@H](CO)[C@H]2Cn3c(cccc3=O)[C@@H]1N2C(=O)c1ccc(F)cc1)N1CCCCC1,.,14,.,.,.,.
Cc1cccc(OCC(=O)NC(C)C(=O)N/N=C/c2c(OCc3ccccc3)ccc3ccccc23)c1 (stereo not given),7.9µM*,-74*,9%,3%,?,11%
Cc1ccc(C)c(NC(=O)Cn2ncc3c([nH]c4ccccc43)c2=O)c1,.,7,6%,0%[46.1 µM],.,.
CN1CCN(c2ccc(Cl)cc2NC(=O)c2cccc(S(=O)(=O)N(C)C)c2)CC1,?,-2,.,0%,?,-4%
c1ccc(-c2oc3ncnc(NCCN4CCOCC4)c3c2-c2ccccc2)cc1,?,?,.,-35%,?,0%
Cc1ccccc1NC(=O)c1ccccc1NC(=O)Cc1cccc2ccccc12,17%,-2,-2%,1%,0%,-1%
CCn1c(SCC(=O)N2CCCCCC2)nc2ccccc2c1=O,-16%,-28,3%,?,?,-6%
CCc1cccc(NC(=O)Cn2c(=O)n3nc(-c4cccc(F)c4)nc3c3ccccc32)c1,.,17,-9%,-2%[46.1 µM],.,.
CC(C)C(=O)NC(c1ccc(Cl)cc1Cl)c1ccc2cccnc2c1O (stereo not given),2.2µM*,-104*,24%,.,.,?
CCCN1C(=O)C(=O)c2cc(Cl)ccc21,?,-86*,0%,.,.,-24%
CCOC(=O)c1ccc(NC(=O)c2nsc3ccccc23)cc1,.,-78*,-12%,?,?,.
Cc1ccc(S(=O)(=O)NCC(=O)N(c2ccccc2)C(C(=O)NCc2ccccc2)c2ccco2)cc1 (stereo not given),3%,-86*,0%,?,20µM*,5%
CN(C)CCNC(=O)c1cccc(-c2cc(NC=O)c3ncc(-c4cccc(C(F)(F)F)c4)n3c2)c1,.,-61*,-2%,.,.,.
COc1ccc(C(C[N+](=O)[O-])c2c(-c3ccccc3)cc3ccccn23)cc1OC (stereo not given),-23%,?,?,-5%,?,.
COc1ccc(CNC(=O)Nc2nnc([C@H]3C[C@H](O)[C@@H](CO)O3)s2)cc1,.,-97*,-16%,.,.,.
CCc1ccc(Oc2c(C(F)(F)F)oc3c(CN4CCC(C)CC4)c(O)ccc3c2=O)cc1,.,2,-23%,2%[46.1 µM],-14%[46.1 µM],.
